Results filed as inconclusive are left out. The source made the active and inactive calls. The call rests on the fitted dose curve.

A short description of this assay: qHTS for Inhibitors of Cell Surface uPA Generation: Wild-type Protective Antigen (WT-PrAg) Counterscreen for Cherry-picked Compounds. Further: 0% is about no effect. Conditions: cells, WT protective antigen toxicity counterscreen; series mostly up to 115 µM; activity (protection): at the top concentration. For orientation: qHTS replaces the single test concentration by a dilution series.
On to `COc1cc(OC)cc(C(=O)NC(C(=O)Nc2ccc3c(c2)CCC3)C(C)C)c1` (stereo not drawn), for which the “activity (protection)” value is 0.968% (inactive).

`C/C(=N\NC(=S)NC(C)C)c1ccc(Cl)s1`: the “activity (protection)” value was -1.3% (inactive).

`O=C(NC1CCCCC1)C(c1ccco1)N(C(=O)c1csnn1)c1cccc(Cl)c1` (stereo not drawn): the “activity (protection)” value was 1.16% (inactive). For `CCOc1ccc(NS(=O)(=O)c2ccc(C(=O)N3CCC3)cc2)cc1`, the “activity (protection)” value is -0.678% (inactive). `O=C(COc1cccc2ccccc12)NNC(=O)c1cnccn1`: the “activity (protection)” value is -1.17% (inactive).

With `Cc1[nH]c2ccccc2c1C(=O)COC(=O)c1cccc(S(=O)(=O)N2CCCCC2)c1`, the “activity (protection)” value is 1.61% (inactive). With `CC(=O)NS(=O)(=O)c1ccc(NC(=O)c2cccc(OCc3c(C)noc3C)c2)cc1` the figure was 0.921% (inactive). Next, `CCOc1ccccc1CN1CCCC(CNS(=O)(=O)c2ccc(OC)cc2)C1` (stereo not drawn): -1.27% (inactive).

With `CC1CS(=O)(=O)CCN1N=Cc1ccc([N+](=O)[O-])o1` (stereo not drawn), the “activity (protection)” value was -2.06% (inactive). For the molecule `COc1ccc2cc(CCNC(=O)c3ccc4c(c3)OCO4)c(=O)[nH]c2c1`, the “activity (protection)” value was -0.196% (inactive). Regarding `CCOC(=O)C1CCCN(CC(=O)Nc2ccc(C(=O)Nc3ccccc3OC)cc2)C1` (stereo not drawn), the “activity (protection)” value was 2.21% (inactive). Regarding `COc1ccc2nc3c(cc2c1)c(NC(=O)C1CCCO1)nn3CC(C)C` (stereo not drawn), the “activity (protection)” value is 1.84% (inactive).

`COc1cc2c(cc1OC)CN(C(=O)c1ccc(-c3ccccc3)cc1)CC2`: the “activity (protection)” value was -2.51% (inactive). In the case of `Cc1nn2c(=O)cc(CSc3nc4ccccc4[nH]3)nc2s1`, the “activity (protection)” value was 0.787% (inactive). Consider `NC(=O)c1cc2ccncc2c2ccccc12`, for which the “activity (protection)” value was -0.105% (inactive).

Take `CN(C(=O)CCn1c(=S)oc2ccccc21)c1ccc(F)cc1`: the “activity (protection)” value is 7.17% (inactive).

Turning to `O=C(CCS(=O)(=O)c1ccc2c(c1)NC(=O)CS2)NCCc1ccc(Cl)cc1`, the “activity (protection)” value is 0.14% (inactive). Next, `CCOc1cc(N2CCOCC2)c(OCC)cc1NC(=O)c1[nH]c(C)c(C(C)=O)c1C`: -1.39% (inactive).
